Some test systems named below: NCI-H23 lung; NCI-H226 lung; HOP-62 NSCLC; NCI-H460 lung; HOP-92 NSCLC; NCI-H522 lung; A549/ATCC NSCLC; 786-0 renal; COLO 205 colon.
Holding throughout (test): NCI-60 one-dose screen, 48 h (100 = growth as untreated, 0 = no growth, -100 = all killed)
Common to all, as to details: 10 µM unless noted

The panel holds about 83,000 compounds, 20% with a hit somewhere; the sample as a whole holds those more often.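 Negative percent growth values reflect cell death: -40 means 40% of the cells present at the start died, and -100 means all died.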 A number with no mark means an inactive call. Active and inactive are the calls of the source. How the source made its calls: active means growth percent below 10; inactive means the rest.

Regarding `O=C1c2ccccc2C(=O)c2c1cc1c(c2[N+](=O)[O-])OCO1`, the growth with NCI-H23 lung was 4.14% (active); in the experiment with NCI-H226 lung, 25.9%; with HOP-62 NSCLC it was 3.82% (active); in the experiment with NCI-H460 lung, 3.42% (active); with HOP-92 NSCLC, -3.71% (active); in the experiment on NCI-H522 lung it was -46.6% (active). Besides, the growth was 49% in the experiment with A549/ATCC NSCLC, 2.64% (active) with 786-0 renal and 48% in the experiment with COLO 205 colon.

In the case of `CC1=C(C(=O)Nc2ccccc2)C(c2ccc3c(c2)OCO3)NC(=S)N1` (stereo not given), the growth in the experiment on NCI-H23 lung was 97.9%; in the experiment with NCI-H226 lung, 96.7%; with HOP-62 NSCLC, 121%; in the experiment on NCI-H460 lung it was 113%; in the experiment with HOP-92 NSCLC, 112%; with NCI-H522 lung it was 87.9%. Also, the growth was 108% with A549/ATCC NSCLC, 101% with 786-0 renal and 117% in the experiment with COLO 205 colon.

For the molecule `Cc1ccc2nc(-c3ccc(C(=O)NNC(=S)Nc4ccccc4)cc3)[nH]c2c1`, the growth with NCI-H23 lung is 91.5%; in the experiment on NCI-H226 lung it was 92.7%; in the experiment with HOP-62 NSCLC it was 95.3%; with NCI-H460 lung, 94.4%; in the experiment on HOP-92 NSCLC, 99.8%; in the experiment with NCI-H522 lung, 95%. For the same molecule, the growth in the experiment with A549/ATCC NSCLC is 101%; with 786-0 renal it was 94.8%; with COLO 205 colon, 119%.

In the case of `O=C(O)[C@@H](Cc1ccc2ccccc2c1)NC(=O)n1c2ccccc2c2ccccc21`, the growth in the experiment with NCI-H23 lung is 34.8%; in the experiment on NCI-H226 lung, 85.9%; in the experiment on HOP-62 NSCLC, 31.3%; in the experiment on NCI-H460 lung, 9.11% (active); in the experiment with HOP-92 NSCLC, 39.5%; with NCI-H522 lung, -7.97% (active). The growth with A549/ATCC NSCLC is 44.3%; in the experiment on 786-0 renal, 27.7%; in the experiment on COLO 205 colon, -35.2% (active).

On to `COc1ccc(Oc2nc(Nc3ccc(N4CCOCC4)cc3)ncc2NC(=O)Nc2cc(OC)cc(OC)c2)cc1`, for which the growth with NCI-H23 lung was 33.2%; with NCI-H226 lung it was 32.7%; with HOP-62 NSCLC, 48.2%; in the experiment on NCI-H460 lung, -36.5% (active); with HOP-92 NSCLC, -11.5% (active); in the experiment on NCI-H522 lung it was 4.69% (active). In addition, the growth is 2.22% (active) in the experiment on A549/ATCC NSCLC, 22.5% in the experiment with 786-0 renal and -54.8% (active) in the experiment with COLO 205 colon.

With `C=C(C)[C@@H]1CC[C@]2(C(N)=O)CC[C@]3(C)[C@H](CC[C@@H]4[C@@]5(C)CC[C@H](OCCC#N)C(C)(C)[C@@H]5CC[C@]43C)[C@@H]12`, the growth in the experiment on NCI-H23 lung is 91.3%; with NCI-H226 lung, 84.1%; in the experiment with HOP-62 NSCLC, 95%; in the experiment with NCI-H460 lung, 79%; with HOP-92 NSCLC it was 78.1%; with NCI-H522 lung, 77.5%. In addition, the growth is 94.8% with 786-0 renal and 86.1% in the experiment on COLO 205 colon.

As to `C#CCO[C@H]1CC(CC#C)(CC#C)C(=O)[C@@H]2[C@H]1[C@H]1C[C@@H]3[C@@]4(C)CCC[C@@](C)(C(=O)OC)[C@@H]4CC[C@@]23C=C1C(C)C`, the growth in the experiment on NCI-H23 lung was 73.2%; with NCI-H226 lung, 88.3%; in the experiment on HOP-62 NSCLC, 98.7%; in the experiment on NCI-H460 lung, 97.8%; in the experiment with HOP-92 NSCLC it was 13.6%; with NCI-H522 lung it was -77% (active). The results for the growth with A549/ATCC NSCLC, in the experiment on 786-0 renal and in the experiment with COLO 205 colon were 89.4%, 41.4% and 86.8%, respectively.

`COc1ccc(/C=C/C(=O)c2cc3c(N)c(C(=O)Nc4cccc(Cl)c4C)sc3nc2C)cc1`: the growth in the experiment with NCI-H23 lung is 19.8%; in the experiment with NCI-H226 lung, 34.8%; in the experiment with HOP-62 NSCLC, 20.7%; with NCI-H460 lung it was 0.238% (active); in the experiment on HOP-92 NSCLC, 39.2%; in the experiment with NCI-H522 lung, -8.5% (active). Also, the growth in the experiment with A549/ATCC NSCLC was 17.6%; in the experiment with 786-0 renal, 4.44% (active); with COLO 205 colon, -28.9% (active).

For the molecule `O=C1Nc2ccccc2C1(c1c[nH]c2ccccc12)c1c[nH]c2ccccc12`, the growth in the experiment on NCI-H23 lung is -13.5% (active); with NCI-H226 lung, 8.63% (active); with HOP-62 NSCLC, 49.3%; with NCI-H460 lung it was 70.6%; with HOP-92 NSCLC, -6.64% (active); in the experiment with 786-0 renal, 83.7%. Also, the growth in the experiment with COLO 205 colon is -27.7% (active).

Consider `CN1C(=O)/C(=C/c2ccc(C(=O)Nc3ncc(Cc4cccc(Cl)c4)s3)cc2)SC1=S`, for which the growth in the experiment on NCI-H23 lung is 59.5%; with NCI-H226 lung, 64.5%; in the experiment on HOP-62 NSCLC, 62.9%; in the experiment on NCI-H460 lung, 20.3%; with HOP-92 NSCLC, 71.9%; in the experiment with NCI-H522 lung, 57.5%. Moreover, the growth in the experiment with A549/ATCC NSCLC is 56%; in the experiment on 786-0 renal, 63.4%; in the experiment on COLO 205 colon it was 57.8%.

On to `CCCCCCCCCCCCCOC(=O)c1c(C)[nH]c(/C=C2\N=C(c3ccc[nH]3)C=C2OC)c1C`, for which the growth in the experiment on NCI-H23 lung is 31.4%; in the experiment on NCI-H226 lung it was -38.1% (active); in the experiment with HOP-62 NSCLC, 30.1%; with NCI-H460 lung, 16.1%; with HOP-92 NSCLC, -6.46% (active); in the experiment with NCI-H522 lung, 5.93% (active). The results for the growth with A549/ATCC NSCLC, in the experiment with 786-0 renal and in the experiment on COLO 205 colon were -4.51% (active), 22.3% and 7.58% (active), respectively.

Take `CCO/C=N/C1=C(C#N)C(c2ccc(F)cc2)c2sc3c(F)cccc3c2O1` (stereo not given): the growth in the experiment with NCI-H23 lung was 61.2%; in the experiment with NCI-H226 lung it was 67.8%; with HOP-62 NSCLC it was 50.9%; with NCI-H460 lung it was 16.3%; in the experiment on HOP-92 NSCLC, 58.8%; in the experiment with NCI-H522 lung it was -22% (active). Also, the growth is 40.6% in the experiment with A549/ATCC NSCLC, 35.2% with 786-0 renal and 78.3% in the experiment with COLO 205 colon.

In the case of `Cc1ccc(CNc2ccc3nc(CCC(C)C)[nH]c3c2)cc1`, the growth in the experiment with NCI-H23 lung is 94.2%; in the experiment on NCI-H226 lung, 89.8%; with HOP-62 NSCLC, 99.6%; in the experiment on NCI-H460 lung, 106%; in the experiment with HOP-92 NSCLC, 56.7%; in the experiment on NCI-H522 lung it was 84.2%. The figures for the growth in the experiment on A549/ATCC NSCLC, in the experiment with 786-0 renal and in the experiment with COLO 205 colon were 97.6%, 84% and 102%, respectively.

As for `CS(=O)(=O)c1ccc(NC(=O)c2ccccc2)nc1`, the growth in the experiment with NCI-H23 lung was 108%; with NCI-H226 lung it was 103%; in the experiment on HOP-62 NSCLC it was 95.6%; in the experiment on NCI-H460 lung, 105%; in the experiment on HOP-92 NSCLC it was 106%; in the experiment with NCI-H522 lung it was 68.9%. Moreover, the results for the growth in the experiment with A549/ATCC NSCLC, with 786-0 renal and in the experiment with COLO 205 colon were 96.3%, 99.1% and 128%, respectively.

Take `CNC1=C([N+](=O)[O-])C(c2ccc(OC)cc2)C(C#N)=C(c2cccs2)O1` (stereo not given): the growth is 103% in the experiment with NCI-H23 lung; 99.8% with NCI-H226 lung; 99.6% in the experiment on HOP-62 NSCLC; 109% in the experiment on NCI-H460 lung; 125% with HOP-92 NSCLC; 102% in the experiment on NCI-H522 lung. Further, the results for the growth in the experiment with A549/ATCC NSCLC, in the experiment on 786-0 renal and in the experiment with COLO 205 colon were 102%, 110% and 111%, respectively.

With `N=c1c(S(=O)(=O)c2ccccc2)cc2c(=O)n3ccccc3nc2n1CC1CCCO1` (stereo not given), the growth is 99.8% in the experiment on NCI-H23 lung; 103% with NCI-H226 lung; 95% in the experiment with HOP-62 NSCLC; 105% in the experiment on NCI-H460 lung; 94.5% in the experiment with HOP-92 NSCLC; 100% in the experiment on NCI-H522 lung. For the same molecule, the growth in the experiment with A549/ATCC NSCLC was 111%; in the experiment on 786-0 renal, 103%; with COLO 205 colon, 113%.

For `N#Cc1cccc(C2C3=C(COC3=O)N(CCO)c3cc4c(cc32)OCO4)c1` (stereo not given), the growth with NCI-H23 lung was 44%; in the experiment with NCI-H226 lung it was 74.9%; in the experiment with HOP-62 NSCLC it was 32.2%; in the experiment on NCI-H460 lung, 14.8%; with HOP-92 NSCLC, 42.4%; with NCI-H522 lung it was 17%. Moreover, the growth with 786-0 renal is 24.9%; with COLO 205 colon, 8.4% (active).

`Nc1nc2c(c3ncccc13)C(c1cccc(Cl)c1)Cc1ncccc1-2` (stereo not given): the growth was 39.7% in the experiment with NCI-H23 lung; 75.8% in the experiment with NCI-H226 lung; 6.87% (active) in the experiment on NCI-H460 lung; 38.6% in the experiment with HOP-92 NSCLC; -14.5% (active) in the experiment with NCI-H522 lung; 18.6% with A549/ATCC NSCLC. The growth with 786-0 renal was 22.6%; in the experiment with COLO 205 colon, -21.5% (active).

Take `CCOC(=O)c1c(C)nc2c(c1N)CC(=O)N2Cc1ccc(OC)cc1`: the growth is 33.7% in the experiment on NCI-H23 lung; 17.4% in the experiment on NCI-H226 lung; -7.19% (active) in the experiment with HOP-62 NSCLC; 5.12% (active) with NCI-H460 lung; -4.45% (active) in the experiment on HOP-92 NSCLC; -1.06% (active) in the experiment on NCI-H522 lung. In addition, the growth was 6.69% (active) in the experiment with 786-0 renal and 95.4% in the experiment on COLO 205 colon.

Values taken from PubChem BioAssay (NCI).
